From PubChem BioAssay (EPA / NIEHS)
Activity calls are given as the source filed them. How the source made its calls: active means hit-call score of the fitted dose curve at least 0.9, where 1 is the maximum; inactive means score below 0.9.

How the values were obtained:
[1] = target: Transcription factor E2F1 (Homo sapiens) (UniProt Q01094); assay: ATG_E2F_CIS: Attagene CIS-FACTORIAL HepG2 Assay for human E2F Transcription Factor 1 (AID 2282935); details: HepG2 Attagene cis-reporter, E2F reporter RNA transcripts; actives raise or lower the signal
How it was run: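 Endogenous E2F1 activity read through cis-promoter reporter units transfected into HepG2. After 24 h compound treatment, reporter mRNA measured by RT-PCR, HpaI digestion and capillary electrophoresis. Bidirectional fit versus DMSO.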

[2] = ATG_E_Box_CIS: Attagene CIS-FACTORIAL HepG2 Assay for human Enhancer Box (E-box) (AID 2282936); details: HepG2 E-box cis-reporter transcription, actives raise or lower the signal
How it was run: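 HepG2 cells transiently transfected with multiplexed cis-element reporter units, dosed 24 h; reporter mRNA quantified by RT-PCR, 6-FAM labelling, HpaI digestion and capillary electrophoresis. E-box (USF1) signal fitted bidirectionally vs DMSO.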

[3] = ATG_M_61_CIS: Attagene CIS-FACTORIAL HepG2 Assay for M61 Transcription Factor (Internal Marker) (AID 2282937); details: HepG2 Attagene CIS-FACTORIAL M61 internal marker reporter; actives raise or lower the signal
How it was run: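 Background-control endpoint: HepG2 cells with cis-regulated reporter constructs, 24 h exposure, reporter mRNA detected via fluorescent primer extension and capillary electrophoresis; values from bidirectional fitting with DMSO baseline.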

[4] = ATG_EGR_CIS: Attagene CIS-FACTORIAL HepG2 Assay for human Early Growth Response 1 (EGR1) (AID 2282938); details: HepG2 Attagene CIS-FACTORIAL EGR reporter mRNA; actives raise or lower the signal
How it was run: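 Endpoint derived by bidirectional fitting versus DMSO vehicle. Method: cis-promoter reporter units transfected into HepG2, 24 h dosing, RNA isolation, RT-PCR with 6-FAM primer extension and HpaI digestion, then capillary electrophoresis fluorescence detection.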

[5] = ATG_M_19_CIS: Attagene CIS-FACTORIAL HepG2 Assay for M19 Transcription Factor (Internal Marker) (AID 2282939); details: HepG2 Attagene CIS-FACTORIAL M19 internal marker reporter; actives raise or lower the signal
How it was run: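 Chemical-treated HepG2 (24 h) with MRTU constructs; reporter transcripts detected by fluorescent RT-PCR fragment analysis on capillary electrophoresis. Internal background marker, DMSO as baseline.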

[6] = ATG_ERE_CIS: Attagene CIS-FACTORIAL HepG2 Assay for Estrogen Response Element (ERE) (AID 2282940); details: HepG2 ERE cis-reporter, Attagene RNA transcript; actives raise or lower the signal
How it was run: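 Human liver cells (HepG2) bearing transiently transfected, promoter-regulated reporter units were exposed 24 h. Reporter mRNA induction was detected by capillary electrophoresis of labelled RT-PCR products and fitted bidirectionally to DMSO.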

[7] = ATG_Ets_CIS: Attagene CIS-FACTORIAL HepG2 Assay for human Erythroblast Transformation Specific (ETS) (AID 2282941); details: HepG2 ETS cis-reporter transcription, actives raise or lower the signal
How it was run: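 HepG2 cells transiently transfected with cis-promoter reporter transcription units were dosed for 24 h; reporter mRNA was measured by RT-PCR, 6-FAM primer extension, HpaI digestion and capillary electrophoresis, with bidirectional fitting against DMSO baseline.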

[8] = target: Hepatocyte nuclear factor 3-beta (Homo sapiens) (UniProt Q9Y261); assay: ATG_FoxA2_CIS: Attagene CIS-FACTORIAL HepG2 Assay for human Forkhead box A2 (FOXA2) (AID 2282942); details: HepG2 cis-reporter transcription factor activity, 24 h; actives raise or lower the signal
How it was run: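 Measured: reporter mRNA induction or loss in HepG2 transiently carrying multiple cis-regulated reporter units, 24 h after dosing. Quantified by RT-PCR plus capillary electrophoresis, normalised to DMSO.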

[9] = ATG_GATA_CIS: Attagene CIS-FACTORIAL HepG2 Assay for human GATA Binding Protein (AID 2282944); details: HepG2 GATA cis-element reporter, Attagene multiplex mRNA; actives raise or lower the signal
How it was run: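 Transfected cis-reporter HepG2 cells were treated with chemicals for 24 hours. Total RNA was then converted to cDNA, amplified with reporter-specific primers and analysed by fluorescent capillary electrophoresis, using DMSO-treated wells as baseline.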

[10] = ATG_GLI_CIS: Attagene CIS-FACTORIAL HepG2 Assay for human Zinc Finger Protein GLI1 (AID 2282945); details: HepG2, Attagene cis-factorial reporter mRNA, GLI element; actives raise or lower the signal
How it was run: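 Transiently transfected HepG2 cells report endogenous transcription factor activity via cis-element-driven reporter units. After 24 h compound exposure, reporter mRNA was measured by RT-PCR with capillary electrophoresis; bidirectional fitting against DMSO baseline.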

[11] = target: Bile acid receptor (Homo sapiens) (UniProt Q96RI1); assay: ATG_IR1_CIS: Attagene CIS-FACTORIAL HepG2 Assay for human Nuclear Receptor Subfamily 1 Group H Member 4 (NR1H4), IR1 submotif (AID 2282946); details: IR1 reporter transcription, actives raise or lower the signal
How it was run: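 HepG2 cells transiently transfected with multiple cis-promoter-driven reporter units to measure endogenous transcription factor activity; 24 h exposure. Reporter mRNA read by RT-PCR, FAM labelling, HpaI digestion and capillary electrophoresis. Bidirectional fit versus DMSO.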

[12] = ATG_ISRE_CIS: Attagene CIS-FACTORIAL HepG2 Assay for human Interferon Regulatory Factor 1 (IRF1) binding to an Interferon-Stimulated Response Element (ISRE) (AID 2282948); details: HepG2 ISRE cis-reporter (Attagene), mRNA transcription readout; actives raise or lower the signal
How it was run: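 HepG2 cells transiently transfected with multiplexed cis-promoter reporter units; after 24 h compound exposure, reporter mRNA quantified by RT-PCR, FAM labelling, HpaI digestion and capillary electrophoresis. Bidirectional fit versus DMSO baseline.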

[13] = ATG_M_32_CIS: Attagene CIS-FACTORIAL HepG2 Assay for M32 Transcription Factor (Internal Marker) (AID 2282949); details: HepG2 Attagene cis-factorial M32 reporter, mRNA; actives raise or lower the signal;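 further: background control marker of the multiplexed CIS panel rather than a real target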
How it was run: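 Fluorescent capillary electrophoresis peaks of HpaI-digested, FAM-labelled RT-PCR reporter products give the signal. Source: transiently transfected human liver HepG2 cells, 24 h after chemical dosing; bidirectional fitting against DMSO.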

[14] = ATG_M_06_CIS: Attagene CIS-FACTORIAL HepG2 Assay for M06 Transcription Factor (Internal Marker) (AID 2282950); details: HepG2 Attagene CIS-FACTORIAL M06 internal marker reporter; actives raise or lower the signal
How it was run: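 Cells (HepG2, transiently carrying cis-driven reporter units) receive chemical for 24 h before RNA isolation. Reporter cDNA is PCR-amplified, FAM-labelled by primer extension, HpaI-digested and sized on a capillary analyser.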

[15] = target: Hypoxia-inducible factor 1-alpha (Homo sapiens) (UniProt Q16665); assay: ATG_HIF1a_CIS: Attagene CIS-FACTORIAL HepG2 Assay for human Hypoxia Inducible Factor 1 (HIF1A) (AID 2282951); details: HepG2 Attagene cis-factorial HIF1a reporter transcription; actives raise or lower the signal
How it was run: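 Dosed 24 h, transfected HepG2 cells yielded total RNA whose reporter transcripts were RT-PCR-amplified and sized by capillary electrophoresis using fluorescent labelling; DMSO defined baseline, with gain and loss of signal both fitted.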

[16] = target: Hepatocyte nuclear factor 6 (Homo sapiens) (UniProt Q9UBC0); assay: ATG_HNF6_CIS: Attagene CIS-FACTORIAL HepG2 Assay for human Hepatocyte Nuclear Factor 6 (HNF6) (AID 2282952); details: HepG2 Attagene cis-factorial HNF6 reporter transcription; actives raise or lower the signal
How it was run: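 Transiently transfected HepG2 cells expressing cis-regulated reporter transcription units were exposed to chemical for 24 h in a 24-well format. Reporter transcript abundance was determined by fluorescence capillary electrophoresis.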

[17] = target: Heat shock factor protein 1 (Homo sapiens) (UniProt Q00613); assay: ATG_HSE_CIS: Attagene CIS-FACTORIAL HepG2 Assay for human Heat Shock Transcription Factor 1 (HSE) (AID 2282953); details: HepG2 HSE cis-reporter, Attagene RNA transcription; actives raise or lower the signal
How it was run: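 Liver-derived HepG2 cells carry transiently introduced multiple reporter units governed by cis promoters. Reporter RNA measured 24 h post-dose through reverse transcription, PCR amplification, fluorescent labelling and capillary electrophoresis, normalised to DMSO.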

[18] = ATG_MRE_CIS: Attagene CIS-FACTORIAL HepG2 Assay for human Metal Responsive Element (MRE) (AID 2282954); details: HepG2 MRE cis-reporter transcription, Attagene multiplex; actives raise or lower the signal
How it was run: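 HepG2 cells transiently transfected with cis-element-driven reporter units; mRNA measured 24 h after dosing. Reporter transcripts quantified by RT-PCR, FAM labelling, HpaI digestion and capillary electrophoresis; bidirectional fit versus DMSO.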

[19] = ATG_GRE_CIS: Attagene CIS-FACTORIAL HepG2 Assay for human Glucocorticoid Response Elements (GRE) (AID 2282947); details: HepG2 GRE cis-reporter, Attagene multiplex mRNA; actives raise or lower the signal
How it was run: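 Transiently transfected HepG2 cells carrying GRE cis-reporter units (endogenous TF activity) dosed 24 h; reporter mRNA quantified by RT-PCR, 6-FAM labelling, HpaI digestion and capillary electrophoresis. Bidirectional fit versus DMSO baseline.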

Measured: AC50

Sequence of Bile acid receptor (Homo sapiens) (Q96RI1 whole entry, looked up): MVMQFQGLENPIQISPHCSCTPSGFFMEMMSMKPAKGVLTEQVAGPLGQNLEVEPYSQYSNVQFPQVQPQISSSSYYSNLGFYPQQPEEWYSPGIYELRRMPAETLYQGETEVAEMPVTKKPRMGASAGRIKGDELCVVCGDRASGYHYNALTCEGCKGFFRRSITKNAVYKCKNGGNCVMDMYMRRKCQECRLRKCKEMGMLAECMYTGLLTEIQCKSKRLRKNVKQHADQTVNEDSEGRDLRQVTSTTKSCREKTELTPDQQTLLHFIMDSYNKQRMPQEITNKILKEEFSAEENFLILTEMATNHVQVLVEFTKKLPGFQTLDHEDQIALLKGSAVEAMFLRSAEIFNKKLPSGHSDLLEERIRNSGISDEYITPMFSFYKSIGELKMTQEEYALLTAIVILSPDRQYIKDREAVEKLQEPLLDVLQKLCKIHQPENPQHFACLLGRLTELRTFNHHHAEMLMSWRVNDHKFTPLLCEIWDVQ
Sequence of Heat shock factor protein 1 (Homo sapiens) (Q00613 whole entry, looked up): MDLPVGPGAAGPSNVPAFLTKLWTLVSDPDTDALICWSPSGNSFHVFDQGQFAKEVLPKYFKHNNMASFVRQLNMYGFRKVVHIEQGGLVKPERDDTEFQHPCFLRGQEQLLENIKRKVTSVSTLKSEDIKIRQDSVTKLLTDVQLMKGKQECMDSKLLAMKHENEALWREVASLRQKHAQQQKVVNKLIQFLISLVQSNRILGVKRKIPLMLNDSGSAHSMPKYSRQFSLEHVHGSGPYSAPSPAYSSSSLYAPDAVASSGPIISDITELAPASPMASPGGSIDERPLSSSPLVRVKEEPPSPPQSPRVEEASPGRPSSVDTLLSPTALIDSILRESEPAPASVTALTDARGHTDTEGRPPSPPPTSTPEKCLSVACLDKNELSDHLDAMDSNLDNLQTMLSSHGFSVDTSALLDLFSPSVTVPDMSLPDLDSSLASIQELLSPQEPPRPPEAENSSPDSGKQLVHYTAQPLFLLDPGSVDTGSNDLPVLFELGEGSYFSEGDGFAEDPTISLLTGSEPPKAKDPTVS
Sequence of Hypoxia-inducible factor 1-alpha (Homo sapiens) (Q16665 whole entry, looked up): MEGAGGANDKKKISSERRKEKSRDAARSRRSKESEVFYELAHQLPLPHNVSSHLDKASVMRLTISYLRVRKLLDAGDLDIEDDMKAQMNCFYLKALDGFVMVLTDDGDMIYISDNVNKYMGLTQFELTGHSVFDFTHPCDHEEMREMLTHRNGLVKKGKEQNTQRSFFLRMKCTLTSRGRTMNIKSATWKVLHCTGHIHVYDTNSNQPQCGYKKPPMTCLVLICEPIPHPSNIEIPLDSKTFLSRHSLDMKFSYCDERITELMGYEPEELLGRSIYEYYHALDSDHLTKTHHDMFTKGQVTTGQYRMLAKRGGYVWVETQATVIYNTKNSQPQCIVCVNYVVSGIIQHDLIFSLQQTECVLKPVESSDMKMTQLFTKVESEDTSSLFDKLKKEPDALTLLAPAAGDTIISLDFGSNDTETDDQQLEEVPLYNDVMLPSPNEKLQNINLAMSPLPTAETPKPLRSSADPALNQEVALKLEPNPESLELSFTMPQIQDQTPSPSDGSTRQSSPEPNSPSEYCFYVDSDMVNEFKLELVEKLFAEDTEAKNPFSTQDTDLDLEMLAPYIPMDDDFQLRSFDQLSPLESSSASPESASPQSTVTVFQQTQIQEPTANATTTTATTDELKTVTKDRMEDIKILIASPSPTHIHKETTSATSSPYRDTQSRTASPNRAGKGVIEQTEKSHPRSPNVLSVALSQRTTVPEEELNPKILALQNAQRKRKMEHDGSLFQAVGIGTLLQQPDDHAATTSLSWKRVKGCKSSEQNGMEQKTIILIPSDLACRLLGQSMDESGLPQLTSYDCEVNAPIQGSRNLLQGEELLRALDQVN
Sequence of Hepatocyte nuclear factor 3-beta (Homo sapiens) (Q9Y261 whole entry, looked up): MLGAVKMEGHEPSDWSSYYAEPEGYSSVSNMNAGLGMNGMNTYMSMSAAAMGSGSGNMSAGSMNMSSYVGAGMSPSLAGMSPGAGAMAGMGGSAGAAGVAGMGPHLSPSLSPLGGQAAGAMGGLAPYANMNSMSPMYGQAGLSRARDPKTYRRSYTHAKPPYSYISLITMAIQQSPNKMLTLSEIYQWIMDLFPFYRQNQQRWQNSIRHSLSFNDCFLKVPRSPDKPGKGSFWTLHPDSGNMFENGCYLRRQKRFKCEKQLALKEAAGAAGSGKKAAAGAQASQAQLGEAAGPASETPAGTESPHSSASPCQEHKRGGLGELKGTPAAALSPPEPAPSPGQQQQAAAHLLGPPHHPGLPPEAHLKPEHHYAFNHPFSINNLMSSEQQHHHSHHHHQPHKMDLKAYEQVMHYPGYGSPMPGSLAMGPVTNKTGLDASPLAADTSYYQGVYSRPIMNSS
Sequence of Hepatocyte nuclear factor 6 (Homo sapiens) (Q9UBC0 whole entry, looked up): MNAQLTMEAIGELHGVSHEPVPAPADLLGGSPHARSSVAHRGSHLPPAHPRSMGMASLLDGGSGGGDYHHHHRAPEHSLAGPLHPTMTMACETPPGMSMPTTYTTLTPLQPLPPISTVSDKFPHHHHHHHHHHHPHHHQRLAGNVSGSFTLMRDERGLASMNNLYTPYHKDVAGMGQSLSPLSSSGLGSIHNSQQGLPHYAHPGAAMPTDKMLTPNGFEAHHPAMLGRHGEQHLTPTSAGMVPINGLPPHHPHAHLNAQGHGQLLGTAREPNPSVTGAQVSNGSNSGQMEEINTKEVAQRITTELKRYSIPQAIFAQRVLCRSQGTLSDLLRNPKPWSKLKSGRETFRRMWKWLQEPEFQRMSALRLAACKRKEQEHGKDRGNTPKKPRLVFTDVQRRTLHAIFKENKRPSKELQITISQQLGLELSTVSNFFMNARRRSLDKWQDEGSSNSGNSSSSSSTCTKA
Sequence of Transcription factor E2F1 (Homo sapiens) (Q01094 whole entry, looked up): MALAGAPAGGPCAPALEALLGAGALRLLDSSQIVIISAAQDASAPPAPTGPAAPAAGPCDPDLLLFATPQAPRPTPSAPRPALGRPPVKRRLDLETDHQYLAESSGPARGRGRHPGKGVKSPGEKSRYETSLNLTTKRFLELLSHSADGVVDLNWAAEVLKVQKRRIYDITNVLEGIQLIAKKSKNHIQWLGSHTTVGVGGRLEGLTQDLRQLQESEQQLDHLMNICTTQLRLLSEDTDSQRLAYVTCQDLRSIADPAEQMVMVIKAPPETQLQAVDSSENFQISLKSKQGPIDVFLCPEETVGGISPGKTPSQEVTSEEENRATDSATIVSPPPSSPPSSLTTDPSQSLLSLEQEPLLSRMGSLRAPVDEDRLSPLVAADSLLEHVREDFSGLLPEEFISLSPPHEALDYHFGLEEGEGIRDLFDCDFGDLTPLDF

O=C(OCCOCCOCCOC(=O)c1ccccc1)c1ccccc1
active: [6] 0.62 µM
not listed: [19]
inactive: all other assays above

O=C(O)C=C(C(F)(F)F)C(F)(F)F
not listed: [11]
inactive: all other assays above

CC(Cc1ccc(O)c(O)c1)C(C)Cc1ccc(O)c(O)c1 (centres undefined)
active: [1] 33.4 µM | [4] 20.5 µM | [6] 8.81 µM | [15] 8.95 µM | [17] 57.7 µM | [18] 22.3 µM
inactive: all other assays above

CCN(Cc1cccc(S(=O)(=O)O)c1)c1ccc(C(=C2C=CC(=[N+](CC)Cc3cccc(S(=O)(=O)O)c3)C=C2)c2ccc(O)cc2S(=O)(=O)[O-])cc1
active: [6] 16.8 µM
inactive: all other assays above

FC(F)(F)C(F)(F)C(F)(F)C(F)(F)C(F)(F)C(F)(F)CCS
active: [6] 26.4 µM
not listed: [19]
inactive: all other assays above

O=C(Cl)C(F)(F)C(F)(F)C(F)(F)C(F)(F)C(F)(F)C(F)(F)C(F)(F)C(F)(F)F
active: [12] 33.4 µM | [17] 49.6 µM | [18] 48 µM
not listed: [19]
inactive: all other assays above

C=CC(=O)OCC(F)(F)C(F)(F)C(F)(F)C(F)(F)C(F)(F)C(F)(F)C(F)(F)F
active: [6] 21 µM
not listed: [19]
inactive: all other assays above

C#C[C@]1(O)CC[C@H]2[C@@H]3CCc4cc(OC)ccc4[C@H]3CC[C@@]21C
active: [6] 0.00935 µM | [18] 7.54 µM
inactive: all other assays above

CC(C)(C)C(=O)CC(=O)C(F)(F)C(F)(F)C(F)(F)F
not listed: [11] | [19]
inactive: all other assays above

CCO[Si](CCC(F)(F)C(F)(F)C(F)(F)C(F)(F)C(F)(F)C(F)(F)F)(OCC)OCC
not listed: [11]
inactive: all other assays above

[Co]
inactive: all assays above

CCCCOc1ccc(N)cc1
not listed: [19]
inactive: all other assays above
